Assay outcomes (PubChem)
KCNQ2 block: rat KCNQ2 potassium channel inhibitors, primary screen, cell-based, CHO-K1, FluxOR thallium flux, B-score; Potassium voltage-gated channel subfamily KQT member 2 (Rattus norvegicus), O88943; 20 min; hits give low values; B-score at 10 µM; 310,000 compounds, 1.1% hits;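 active = fluorescence ratio B-score at most minus 3 library SDs, with starting brightness B-score within 2 library SDs, cut at about -5.5 in these data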
Target sequence (O88943 whole entry, looked up): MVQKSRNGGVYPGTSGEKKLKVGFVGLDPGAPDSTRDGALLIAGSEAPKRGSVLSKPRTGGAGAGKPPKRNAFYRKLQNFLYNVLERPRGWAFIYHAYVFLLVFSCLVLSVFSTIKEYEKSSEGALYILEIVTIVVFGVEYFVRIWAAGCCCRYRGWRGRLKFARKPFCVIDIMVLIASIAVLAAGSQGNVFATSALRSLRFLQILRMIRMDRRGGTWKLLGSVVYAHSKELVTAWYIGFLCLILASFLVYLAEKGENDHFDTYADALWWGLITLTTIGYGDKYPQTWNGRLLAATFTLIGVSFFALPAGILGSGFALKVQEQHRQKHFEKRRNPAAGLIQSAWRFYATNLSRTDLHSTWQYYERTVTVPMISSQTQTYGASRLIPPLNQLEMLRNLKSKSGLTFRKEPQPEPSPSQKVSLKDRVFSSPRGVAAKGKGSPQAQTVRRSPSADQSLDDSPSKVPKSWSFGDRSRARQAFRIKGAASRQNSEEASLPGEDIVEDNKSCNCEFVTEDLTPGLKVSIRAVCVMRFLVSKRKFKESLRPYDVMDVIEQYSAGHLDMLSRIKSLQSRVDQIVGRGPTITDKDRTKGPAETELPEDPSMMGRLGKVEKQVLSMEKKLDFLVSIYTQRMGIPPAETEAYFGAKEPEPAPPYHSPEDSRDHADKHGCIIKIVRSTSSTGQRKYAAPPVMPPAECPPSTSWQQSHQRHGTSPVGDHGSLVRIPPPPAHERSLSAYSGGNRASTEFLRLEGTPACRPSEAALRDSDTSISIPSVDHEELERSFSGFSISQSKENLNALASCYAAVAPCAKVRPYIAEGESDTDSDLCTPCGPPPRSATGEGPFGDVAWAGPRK
KCNQ2 enhance: potentiators of rat KCNQ2 potassium channel; CHO-K1 KCNQ2, FluxOR thallium flux fluorescence; hits give high values; B-score at 10 µM; 310,000 compounds, 0.54% hits;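 active = fluorescence ratio B-score at least 3 SD of library B-scores, with initial fluorescence B-score within 3 of them, cut at about 5.3 in these data; same plate scores as AID 2156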;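 note: B-score of peak minus minimum over baseline fluorescence ratio after K+ and Tl+ stimulus; positive B-score means potentiation of KCNQ2 with more thallium influx and brighter signal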
Of the large screens only hits and unclear results are named; the others gave an inactive call. Most compounds without a hit are left out; they make up all but 1.6% or so of the library.

CCOc1ccc(NC(=S)N(CC)Cc2ccccc2)cc1	none (no result: KCNQ2 enhance)
Cc1cc(NC(=O)Cc2ccccc2)ccc1NC(=O)c1cccs1	none
CCOC(=O)C1=C(C)N=c2s/c(=C\c3ccc(O)c([N+](=O)[O-])c3)c(=O)n2C1c1ccccc1OC (configuration not stated)	KCNQ2 block -7.2
COc1cc(-c2nc(-c3ccc4c(c3)-c3ccccc3S4(=O)=O)c(-c3ccccc3)[nH]2)cc(OC)c1OC	KCNQ2 block -7
CCOC(=O)c1c(-c2ccccc2)oc2ccc(OCC)cc12	none (no result: KCNQ2 enhance)
CCOc1ccc(Cc2c(Cl)nc(N)nc2Cl)cc1	none (no result: KCNQ2 enhance)
Cc1csc(SC(C)C(=O)NCC2CCCCC2)n1 (configuration not stated)	none
CC(C)(C)OC(=O)CN1C(=O)C(Sc2n[nH]c(-c3ccccc3)n2)CCc2ccccc21 (configuration not stated)	none (no result: KCNQ2 enhance)
C=CCn1c(CSCc2ccccc2)nnc1SCC(=O)N1CCN(c2ccccc2)CC1	none (no result: KCNQ2 enhance)
O=C1NC2(CCCc3ccccc32)C(=O)N1Cc1nnc(-c2ccccc2Br)o1 (configuration not stated)	none (no result: KCNQ2 enhance)
COc1cc(O)c(CCC(=O)c2ccc(OC)c(OC)c2)c(OC)c1	none
O=C1OCC=C1NNC(=O)c1cccnc1	none
Cc1ccc(S(=O)(=O)N(C)C)cc1NC(=O)CCc1ccccc1	none
CC(=O)Nc1ccc(NC(=O)CCCc2ccccc2)cc1	none
COc1cccc(-c2nn(-c3ccccc3)cc2C(=O)n2nnc3ccccc32)c1	KCNQ2 block -6.4
Fc1cccc(-n2cc(-c3ccccc3)c3c(=S)nc[nH]c32)c1	none
O=Nc1c(O)n(Cc2ccc(Cl)cc2Cl)c2ccccc12	KCNQ2 block -8
CCOc1ccc(CCNC(=O)CSC(=S)N2CCCC2)cc1OCC	none
O=C(OCC(=O)N(CCc1ccccc1)Cc1ccccc1)c1ccccc1NCCO	KCNQ2 block -6.48
O=C(CSc1nnc(C2CCCCC2)n1-c1ccccc1)NCc1ccco1	KCNQ2 block -5.6
CCc1nc2ccccc2c(C(=O)OCC(=O)NC(=O)c2cccn2C)c1C	KCNQ2 block -5.62
Cc1ccc(C(=O)NCC(=O)NCCc2ccc(S(N)(=O)=O)cc2)s1	none (no result: KCNQ2 enhance)
Cc1ccc(C(=O)OCC(=O)N(CCc2ccccc2)Cc2ccccc2)cc1S(=O)(=O)N1CCOCC1	KCNQ2 block -6.04
CC1CN(C(=O)c2ccc(COc3ccc(C(C)C)cc3)o2)CC(C)O1 (configuration not stated)	none (no result: KCNQ2 enhance)
CN(C)c1ccc(S(=O)(=O)NCC(=O)N2CCN(c3ccccc3)CC2)cc1[N+](=O)[O-]	none
c1ccc2c(c1)ccc1ncccc12	none
CN(C)C(=O)CSc1n[nH]c(=O)n1CCc1ccccc1	none
CC(NC(=O)CCc1ccccc1)c1cc2c(cc1Cl)OCCO2 (configuration not stated)	none (no result: KCNQ2 enhance)
O=C(CSC1CCCCC1)Nc1ccccc1Br	KCNQ2 enhance 6.9
COc1ccc(N2CCN(C(=O)NC(=O)c3ccccc3)CC2)cc1	none
CCC(=O)N1CCc2cc(Br)cc(S(=O)(=O)N3CCC(C(=O)NC(C)C)CC3)c21	none (no result: KCNQ2 enhance)
O=C(COC(=O)C1(c2ccc(Cl)cc2)CCCC1)N1CCc2ccccc21	KCNQ2 block -7.3
COc1ccc(NC(=O)c2c(NC(=O)CCC(=O)O)sc(-c3ccccc3)c2C)cc1	none
O=C(COc1cccc(C(F)(F)F)c1)NCC(c1ccco1)N1CCCCC1 (configuration not stated)	KCNQ2 block -5.6
Cc1ccn(CCC(=O)N2CCc3ccccc32)n1	none (no result: KCNQ2 enhance)
Cc1cccc(NCc2ccccc2OCc2ccccc2F)c1	KCNQ2 block -5.55
O=C(CN1CCN(c2ccc(Cl)cc2)CC1)Nc1cccc(F)c1	none (no result: KCNQ2 enhance)
Cc1cc(S(=O)(=O)N2CCN(c3ccccc3F)CC2)ccc1-n1cnnn1	none
O=C(O)CC1(CC(=O)Nc2ccc(Br)cc2)CCCCC1	KCNQ2 block -7.6
CCCc1cc(-c2[nH]ncc2-c2ccc3c(c2)OCCCO3)c(O)cc1O	KCNQ2 block -8.5
Cc1ccc(S(=O)(=O)N2c3cc(C)ccc3OCC2C(C)(C)C)cc1 (configuration not stated)	KCNQ2 block -6.2
COc1ccc(Cl)cc1NC(=S)NC1CCCC1	none (no result: KCNQ2 enhance)
O=C(Nc1ccc(F)cc1)Nc1ccccc1F	none
COc1ccc(C2NC(C(=O)O)Cc3c2[nH]c2ccccc32)cc1CN1CCN(c2ccc(F)cc2)CC1 (configuration not stated)	KCNQ2 block -5.7
Cc1ccc(OCC(=O)NC2CCS(=O)(=O)C2)c(C)c1 (configuration not stated)	none (no result: KCNQ2 enhance)
O=C(O)CC1(CC(=O)Nc2ccc3ccccc3c2)CCCCC1	none (no result: KCNQ2 enhance)
CCOc1ccccc1CNc1nnnn1C	none
CC1CC(C)CN(C(=O)C(Cc2ccccc2)n2cccc2)C1 (configuration not stated)	KCNQ2 block -6.5
CN1C(=O)[C@H]2[C@@H](/C=C/c3ccccc3)N3C(=O)CN(Cc4ccccn4)C(=O)[C@@]3(C)[C@H]2C1=O	none (no result: KCNQ2 enhance)
NC(N)=N/N=C/c1ccc(OCc2ccccc2Cl)cc1	KCNQ2 block -6.23
COc1ccc(S(=O)(=O)N2CCC3(CC2)OCCO3)cc1	none
CC(C(=O)NC(=O)NC1CCCCC1)N1CCN(C(c2ccccc2)c2ccccc2)CC1 (configuration not stated)	none (no result: KCNQ2 enhance)
C=CCN1C(=O)C(Cc2ccccc2)S/C1=N/N=C/c1cccs1 (configuration not stated)	none (no result: KCNQ2 enhance)
Cc1cc(Oc2ccc(N)cn2)cc(C)c1Cl	none
CN(C)c1ccc(-c2c(-c3ccc4c(c3)OCO4)noc2-c2ccsc2)cn1	KCNQ2 block -5.9
O=C(CNC(=O)c1nc[nH]c1C(=O)N1CCc2ccccc2C1)OCc1ccccc1	KCNQ2 block -5.6
COc1ccc2nc(N=Nc3c(O)ccc4ccccc34)sc2c1	KCNQ2 enhance 8.17
CC1=CC(C)(C)n2c(O)c(N=NC(N)=S)c3c(C)c(C)cc1c32	none
CCOC(=O)c1c(NC(=O)C(Sc2ccccc2)c2ccccc2)sc(C(N)=O)c1C (configuration not stated)	none (no result: KCNQ2 enhance)
COc1ccc(NC(=O)Cc2nnc(SCC(=O)Nc3ccc(F)cc3)n2C)cc1	none
CCOC(=O)c1c(NC(=S)Nc2ccc(OC)cc2)sc2c1CCC2	none (no result: KCNQ2 enhance)
Cc1ccc(NS(=O)(=O)c2cc(Br)cnc2N)c(Cl)c1	none
c1ccc(CCNc2ncnc3ccccc23)cc1	none (no result: KCNQ2 enhance)
COc1cccc(NC(=O)c2cc3ccccc3o/c2=N\O)c1	none (no result: KCNQ2 enhance)
CSCCC(NC(=O)c1ccccc1Cl)C(=O)N1CCC1 (configuration not stated)	none
Cc1ccc(C(C(=O)NC2CCCCC2)N(CC2CCCO2)C(=O)CNC(=O)c2cccs2)cc1 (configuration not stated)	none (no result: KCNQ2 enhance)
CC1C/C(=N/Nc2nc3ccccc3[nH]2)CC(C)(C)C1 (configuration not stated)	none
O=c1cc2c(nn1Cc1c(Cl)cccc1Cl)-c1ccccc1CC2	none
CC(C)c1ccc(NC(=O)C2CC(=O)Nc3nc4ccccc4n32)cc1 (configuration not stated)	none
CC1=C(/C=C/C(C)=C/C=C/C(C)=C\C(=O)O)C(C)(C)CCC1	KCNQ2 block -7.7
O=C(CCNC(=O)c1ccc(Br)cc1)Nc1ccccc1N1CCCC1	none (no result: KCNQ2 enhance)
c1ccc(COc2ccc3nocc3c2)cc1	none
CCc1cc(C(=O)OC)c(NC(=O)C2CC(=O)NN2Cc2ccccc2)s1 (configuration not stated)	KCNQ2 block -5.91
O=[N+]([O-])c1ccc2c(c1)C=C1CCCCC1(N1CCCCC1)O2 (configuration not stated)	KCNQ2 block -5.7
